TAG inh = reduces triacylglycerol accumulation in H9c2 cells; Nile Red lipid (TAG) fluorescence; cells loaded with 200 µM oleic acid; inhibition, % at 12.5 µM; 230,000 compounds, 0.66% hits; AID 651582;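 active = pattern-corrected inhibition of lipid staining of at least 50% with the nuclear-stain viability signal not falling by more than 50%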;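 note: 0% = DMSO wells and 100% = triacsin C control wells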
Cardio protect = myocardial damage modulation in H9c2 cells; H9c2 cardiomyocytes, H2O2 injury protection, ATPLite, 2 h; 360,000 compounds, 0.63% hits; protection from H2O2 cell death, % at 20 µM; AID 588492;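 active = compounds giving at least 50% protection of heart cells from peroxide-induced death in the single-dose screen, raw or plate-pattern-corrected value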;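 note: 0% = DMSO wells with peroxide and 100% = DMSO wells without peroxide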
Calpain2 inh = blocks pig calpain II enzyme activity. inhibition, % at 16 µM. 220,000 compounds, 0.37% hits. purified calpain II, fluorogenic peptide substrate, 30 min. AID 1236;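 active = inhibition above about 50%, limit read from the data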
FAS-TE inh = blocks the thioesterase domain of human fatty acid synthase | P49327 | recombinant FAS-TE, OMFH fluorogenic substrate, fluorescence endpoint | inhibition, % at 15 µM | 360,000 compounds, 0.67% hits;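 active = compounds whose normalised, plate-corrected inhibition of enzyme fluorescence in the single-dose primary screen is 50% or more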;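 note: 0% = DMSO with enzyme and 100% = substrate without enzyme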
Target sequence (P49327 whole entry, looked up, the tested form may be a part): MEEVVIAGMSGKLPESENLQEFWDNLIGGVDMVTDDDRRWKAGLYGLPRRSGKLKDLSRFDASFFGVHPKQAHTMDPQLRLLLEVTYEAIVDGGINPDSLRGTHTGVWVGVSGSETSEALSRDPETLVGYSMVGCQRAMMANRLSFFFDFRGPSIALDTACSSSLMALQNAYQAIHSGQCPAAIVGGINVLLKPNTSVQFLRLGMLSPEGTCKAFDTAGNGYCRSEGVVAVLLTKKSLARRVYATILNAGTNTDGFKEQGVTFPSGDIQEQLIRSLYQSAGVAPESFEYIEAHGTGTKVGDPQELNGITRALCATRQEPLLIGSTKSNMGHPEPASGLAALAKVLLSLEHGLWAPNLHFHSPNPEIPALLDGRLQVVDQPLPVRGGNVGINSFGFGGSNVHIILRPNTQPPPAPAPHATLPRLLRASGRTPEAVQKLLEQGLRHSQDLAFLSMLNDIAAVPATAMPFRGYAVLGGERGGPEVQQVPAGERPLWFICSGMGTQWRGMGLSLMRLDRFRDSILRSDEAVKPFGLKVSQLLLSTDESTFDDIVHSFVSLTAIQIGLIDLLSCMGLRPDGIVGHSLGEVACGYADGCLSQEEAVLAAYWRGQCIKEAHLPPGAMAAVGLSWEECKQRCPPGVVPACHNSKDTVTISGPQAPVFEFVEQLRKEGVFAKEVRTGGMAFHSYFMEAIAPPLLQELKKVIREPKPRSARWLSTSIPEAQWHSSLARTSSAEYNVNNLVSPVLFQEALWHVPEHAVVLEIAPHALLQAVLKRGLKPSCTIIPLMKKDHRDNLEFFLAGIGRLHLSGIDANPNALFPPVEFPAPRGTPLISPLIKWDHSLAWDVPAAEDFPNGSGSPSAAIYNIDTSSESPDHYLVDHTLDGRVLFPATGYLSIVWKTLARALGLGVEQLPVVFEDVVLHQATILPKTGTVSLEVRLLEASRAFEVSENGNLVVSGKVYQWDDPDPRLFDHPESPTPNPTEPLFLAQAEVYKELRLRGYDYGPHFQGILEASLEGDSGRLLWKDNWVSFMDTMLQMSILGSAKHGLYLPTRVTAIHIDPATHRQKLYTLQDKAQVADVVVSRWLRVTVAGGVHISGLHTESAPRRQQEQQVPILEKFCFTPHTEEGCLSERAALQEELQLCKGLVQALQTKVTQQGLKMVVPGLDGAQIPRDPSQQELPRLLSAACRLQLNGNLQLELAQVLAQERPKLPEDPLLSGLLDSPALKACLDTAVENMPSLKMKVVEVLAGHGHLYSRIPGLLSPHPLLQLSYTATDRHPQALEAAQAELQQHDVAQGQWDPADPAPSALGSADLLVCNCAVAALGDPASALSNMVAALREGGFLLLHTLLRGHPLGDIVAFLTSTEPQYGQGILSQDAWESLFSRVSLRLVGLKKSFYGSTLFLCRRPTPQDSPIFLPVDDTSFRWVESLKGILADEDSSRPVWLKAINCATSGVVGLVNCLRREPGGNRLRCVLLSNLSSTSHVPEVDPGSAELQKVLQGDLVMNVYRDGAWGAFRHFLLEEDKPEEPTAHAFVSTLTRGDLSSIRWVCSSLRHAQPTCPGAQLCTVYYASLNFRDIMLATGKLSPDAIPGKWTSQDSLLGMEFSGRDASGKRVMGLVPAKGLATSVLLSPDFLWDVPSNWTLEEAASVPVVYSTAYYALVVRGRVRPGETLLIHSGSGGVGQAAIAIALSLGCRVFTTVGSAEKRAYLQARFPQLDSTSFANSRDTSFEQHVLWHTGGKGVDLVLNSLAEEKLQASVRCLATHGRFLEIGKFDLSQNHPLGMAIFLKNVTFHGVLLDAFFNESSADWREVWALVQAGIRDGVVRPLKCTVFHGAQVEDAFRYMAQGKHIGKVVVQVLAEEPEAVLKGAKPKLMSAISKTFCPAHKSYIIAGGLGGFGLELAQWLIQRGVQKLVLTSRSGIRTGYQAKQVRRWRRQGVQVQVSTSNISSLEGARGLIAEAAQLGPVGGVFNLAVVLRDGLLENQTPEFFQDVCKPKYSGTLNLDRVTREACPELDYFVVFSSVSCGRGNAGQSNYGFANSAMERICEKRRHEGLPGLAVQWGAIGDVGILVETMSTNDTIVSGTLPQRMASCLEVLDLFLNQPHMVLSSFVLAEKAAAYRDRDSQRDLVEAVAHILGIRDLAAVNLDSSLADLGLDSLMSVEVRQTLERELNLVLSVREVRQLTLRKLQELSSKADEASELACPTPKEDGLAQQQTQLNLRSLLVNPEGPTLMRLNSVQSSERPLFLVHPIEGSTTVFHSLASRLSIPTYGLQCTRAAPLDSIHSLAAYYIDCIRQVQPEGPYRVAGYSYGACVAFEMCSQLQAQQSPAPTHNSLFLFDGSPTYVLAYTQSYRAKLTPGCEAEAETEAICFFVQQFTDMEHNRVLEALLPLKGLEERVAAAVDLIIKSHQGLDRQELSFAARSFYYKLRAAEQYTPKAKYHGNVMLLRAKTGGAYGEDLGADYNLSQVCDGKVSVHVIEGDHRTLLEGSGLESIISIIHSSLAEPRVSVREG
aDG glyco up = alpha-DG glycosylation activation | 360,000 compounds, 0.22% hits | activation, % at 10 µM | AID 624168 | Pro5-aDG cells, alpha-DG glycosylation AlphaScreen (IIH6); 0% Pro5, 100% B10-LARGE cell signal;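 active = activation of at least 8% versus controls, or a plate z-score of at least 8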;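 note: Pro5 are CHO cells carrying HIG-tagged alpha-DG that lacks glycosylation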
MIN6 prolif = induces beta-cell replication in MIN6 cells. AID 2380. proliferation, % at 10 µM. 330,000 compounds, 0.29% hits. MIN6 cells proliferation, ATPlite luminescence, 48 h; cells starved in 0.2% serum; 100% = growth in 10% serum;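 active = compounds whose signal lies at least 3.5 SD above the mean of all wells on their plate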;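 note: 0% = DMSO-treated cells in low-serum medium and 100% = 10% serum control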
Starred values were filed as active, the others as inactive; · = no result shown. Hits are enriched below; roughly 2.3% of the tested compounds scored in any of these assays.

SMILES	TAG inh	Cardio protect	Calpain2 inh	FAS-TE inh	aDG glyco up	MIN6 prolif
C#CCN1[C@@H]2CCN(C2)c2cc(Br)ccc2S1(=O)=O	-20.7	-13.3	·	5.0	-0.1	·
O=C(COC(=O)CCc1nc2ccccc2c(=O)[nH]1)Nc1ccc2c(c1)OCO2	-6.2	51.8*	-26.6	-2.8	0.0	0.3
CCCOC(=O)Nc1cc(OC)ccc1[N+](=O)[O-]	15.8	-7.6	63.1*	5.0	0.2	-0.4
O=C1C2C3c4ccccc4C(c4ccccc43)[C@@H]2C(=O)N1c1nc(-c2ccccc2)cs1 (some centres undefined)	·	3.3	-31.8	52.5*	0.1	-2.1
CC1(c2ccc(Cl)cc2Cl)NC(=O)N(CC(=O)NCCC2=CCCCC2)C1=O (centres undefined)	16.6	-8.8	·	7.1	0.1	·
C[C@H](NC(=O)c1ccccc1Cl)C(=O)OC(C(=O)Nc1cc(C(F)(F)F)ccc1Cl)c1ccccc1 (some centres undefined)	-4.2	-5.3	15.1	21.9	0.1	-2.7
CCOc1ccc2[nH]c(=O)c(CN(Cc3nnnn3Cc3ccco3)C3CCCCC3)cc2c1	-4.9	58.6*	-11.9	-2.8	0.4	-1.8
COc1ccc(C2CC(c3ccccc3)=NN2C(=O)COC(=O)c2cnc(Cl)c(Cl)c2)cc1 (centres undefined)	·	-3.2	7.5	25.4	0.0	-6.9
Cc1oc2c(CN3CCCCC3C)c(O)ccc2c(=O)c1-c1ccccc1 (centres undefined)	·	1.8	·	-9.4	0.0	-1.4
COc1ccc(C(=O)COC(=O)Cn2cnc3ccccc3c2=O)c(OC)c1	0.3	3.7	·	-2.2	-0.3	4.4
O=C(/C=C/c1ccc(Cl)c([N+](=O)[O-])c1)Nc1cccc(NC(=O)c2ccco2)c1	·	87.9*	-50.9	34.8	-0.4	-5.8
COc1cccc(-c2nn(-c3ccccc3)cc2C(=O)Nc2nccs2)c1	43.9	62.6*	-10.7	22.8	-0.4	-2.7
N#Cc1c(/N=C/c2ccc(-c3ccccc3C(=O)O)o2)sc2c1CCCC2	·	-16.0	·	-0.3	0.0	1.4
CN(C)c1ccc(CNc2nc3cc(-c4ccc(F)cc4)sc3c(=O)n2C)cc1	3.1	-21.1	·	8.6	1.0	·
CN1CCN(c2cc3c(c4c2[nH]c2ccccc24)C(=O)CC(C)(C)C3)CC1	54.1*	-5.2	-362.2	-0.3	1.6	-5.8
COc1ccc(OC)c(NC(=O)C(=O)N/N=C(\C)CC(=O)Nc2ccc(Cl)cn2)c1	·	1.1	·	3.0	-0.2	-0.7
O=C(CCn1nc(-c2ccccc2)c2ccccc2c1=O)N1CCN(c2ccccc2)CC1	0.3	52.9*	-3.0	11.1	-0.1	-3.5
O=c1[nH]c2cc3c(cc2cc1CN(Cc1nnnn1CC1CCCO1)C1CCCCC1)OCO3 (centres undefined)	6.2	56.7*	-84.6	-19.6	0.3	-3.3
CCN(CC(=O)Nc1c(F)cccc1F)C(=O)Cc1c[nH]c2ccccc12	-6.3	-0.6	·	-6.1	0.1	-3.9
Cc1ccc(NC(=O)Nc2ccnc(-c3cccnc3)n2)cc1	24.6	78.2*	-25.6	3.9	-0.4	2.3
Cc1cc(N=Cc2c(O)ccc3cc(Br)ccc23)no1	·	65.8*	-26.3	-6.6	-0.3	·
Cc1cccc(CNc2ccc(S(=O)(=O)N3CCCCC3)cc2)c1	-50.3	-10.6	·	30.2	0.4	-4.2
CCc1ccccc1Nc1nc(N)nc(COC(=O)c2c(C)noc2C)n1	-4.0	9.4	·	-6.7	0.1	-2.8
O=C(Nc1nc(-c2ccc(S(=O)(=O)N3CCOCC3)cc2)cs1)c1ccccc1	2.1	-1.2	-10.8	22.5	-0.1	-4.9
CCCCCC[N+](C)(C)CC/C=C1/c2ccccc2Sc2ccc(Cl)cc21	55.8*	-6.0	12.2	19.9	-0.2	-3.9
SMILES	TAG inh	Cardio protect	Calpain2 inh	FAS-TE inh	aDG glyco up	MIN6 prolif
Cc1cccc(N=Nc2ccc(O)c3ncccc23)c1	82.4*	8.4	7.9	1.6	-1.0	0.0
CN(C)c1ccc(NC(=S)Nc2ccc3c(c2)c(=O)n(C)n3-c2ccc(C(C)(C)C)cc2)cc1	46.4	-20.8	·	-17.9	0.5	·
CC(=O)n1cc(N(C(=O)CCl)c2ccc(C)cc2)c2ccccc21	64.8*	-5.1	-23.9	23.7	-0.2	-4.1
C#Cc1cccc(C(=O)N2CCCC(Nc3cccc(F)c3)C2)c1 (centres undefined)	-9.3	-2.2	·	7.2	0.2	-2.4
COc1ccc(Nc2cc(C)nc(N3CCN(C(=O)c4ccc5c(c4)OCO5)CC3)n2)cc1	15.2	9.7	·	2.2	0.0	3.1
Cc1ccc(CCN2CC(C(=O)NCCCN3CCCCC3)CC2=O)cc1 (centres undefined)	·	-3.4	·	-3.5	2.8	-0.2
COc1ccccc1C(=O)NCC(=O)N/N=C/c1cc(Br)ccc1OC(=O)/C=C\c1ccco1	·	88.1*	-35.1	13.2	0.8	1.2
COc1cc([C@H]2c3[nH]c4ccccc4c3C[C@H]3C(=O)N4[C@@H](c5cc(OC)c(OC)c(OC)c5)c5[nH]c6ccccc6c5C[C@H]4C(=O)N23)cc(OC)c1OC	50.1*	19.5	-53.6	11.5	-0.7	-8.6
O=C1c2ccccc2C(=O)N1CCc1csc(-c2cccc(Cl)c2)n1	·	-13.5	58.6*	34.0	0.0	-0.9
Clc1ccc(CNC2CCN(Cc3ccccc3)CC2)cc1	1.8	7.6	·	-6.8	0.4	-3.6
Cc1cc(OCC(=O)N2CCC(C(=O)O)CC2)c2c(C)c(C)c(=O)oc2c1	·	3.0	·	-3.2	-0.1	1.2
CCN(C(=O)COC(=O)c1cc([N+](=O)[O-])ccc1N1CCOCC1)C1CCS(=O)(=O)C1 (centres undefined)	0.2	-4.8	·	3.6	-0.1	1.0
CC1C(=O)N(Cc2cn(CC3CCCCC3)nn2)CCS(=O)(=O)N1Cc1ccc(-c2cccc(CO)c2)cc1 (centres undefined)	-7.0	-5.0	·	6.4	0.3	·
CC(C(=O)Nc1ccc(C#N)cc1)N(C)CC(=O)N(C)c1c(N)n(Cc2ccccc2)c(=O)[nH]c1=O (centres undefined)	-1.2	0.7	·	-0.1	0.2	0.4
O=C(CNC(=O)c1ccccc1F)N/N=C/c1cc(Br)ccc1OC(=O)/C=C/c1ccco1	-1.5	57.0*	-190.9	37.6	1.5	-5.5
N#C/C(=N\Nc1cccc([N+](=O)[O-])c1)C(=O)c1ccc(Br)cc1	6.8	-24.4	28.2	20.0	-0.3	-7.0
CCN(C(=O)c1ccc(S(=O)(=O)N2CCCC2)cc1)C1CCS(=O)(=O)C1 (centres undefined)	-2.2	7.6	·	-4.1	0.2	5.5
COC(=O)CNC(=O)CSc1nnc(-c2ccc(OC)cc2)n1CC(C)C	·	5.4	-41.9	-4.5	-0.1	0.8
Cn1c(=O)c2[nH]c(NN=Cc3cccc(Br)c3)nc2n(C)c1=O	15.0	50.1*	·	-1.0	-0.2	·
CCc1nc(N)c(C#N)c(-c2cccnc2)c1C	·	-3.0	-9.8	-5.5	-0.5	6.5
COc1cc(/C=C2/SC(=S)NC2=O)ccc1OS(=O)(=O)c1ccc(C)cc1	·	-9.9	62.9*	57.0*	0.4	-5.7
O=C(NCc1ccccc1)C(c1ccncc1)N(C(=O)c1csnn1)c1ccccc1F (centres undefined)	·	8.3	·	-4.1	0.0	2.4
O=C(/C=C/c1cccs1)N1CCC2(CC1)Oc1ccc(F)cc1C(=O)C21CC(c2ccccc2)=NO1 (centres undefined)	·	1.0	-37.4	25.2	-0.1	-4.4

Assay outcomes: PubChem BioAssay, several laboratories
